Bioassay records (PubChem BioAssay)
Hits are enriched below; roughly 6.5% of the tested compounds scored in any of these assays.
HepG2 tox: qHTS for Inhibitors of TGF-b: Cytotox Counterscreen | hit rate 0.76% among 410,000 | Potency, µM (highest dose often 46.1 µM), for the others: at the highest dose activity change, negative = cytotoxicity, most hits filed as cytotoxic | HepG2 CAGA-GFP viability, ATP luminescence, 18 h | AID 588856, 2011; also: potency is read from the fitted curve at half-maximal effect
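CellTiter-Glo luminescence gave cytotoxicity after 18 hours at 37 degrees C. The cells were HepG2 CAGA-GFP in 1% FBS DMEM, stimulated with 500 pg/mL TGF-beta after compound addition. %Activity was normalised to no-cell wells (complete cell-killing) and DMSO (no toxicity), and curves were fitted and classified.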
TGFb inhibitor: qHTS for Inhibitors of TGF-b; HepG2 CAGA-GFP TGF-b/SMAD3 reporter, GFP fluorescence, 18 h; TGF-beta stimulated, 500 pg/mL final; Potency, µM (series often up to 46.1 µM), for the others: at the highest dose activity, negative = inhibition, usual class: inhibitors; hit rate 1.2% among 410,000; also: potency is read from the fitted curve at half-maximal effect; % is scaled to controls: 0 for no effect and ±100 for the full control effect; nearly all actives have a fitted effect of over 65% in size
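Cell-based qHTS in HEPG2 carrying a CAGA-GFP Smad reporter; compounds added before 500 pg/mL final TGF-beta, 18 h incubation at 37 degrees C, GFP fluorescence quantified per cell by imaging cytometry.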
HT1080 IDH1KD tx: qHTS for induction of synthetic lethality in tumor cells producing 2HG: qHTS for the HT-1080-IDH1KD cell line. hit rate 2% among 360,000. Potency, µM (series often up to 46.1 µM), for inactives: top-dose activity, negative = toxicity, usual class: cytotoxic. HT-1080 IDH1 knockdown viability, ATP luminescence, 48 h. AID 686971, 2013;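 also: potency is read from the fitted curve at half-maximal effect; 0% = DMSO wells and -100% = cell-free medium wells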
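Viability of IDH1-knockdown HT-1080 fibrosarcoma cells was assessed by CellTiter-Glo after 48 h at 37 °C with titrated compound; concentration-effect curves were classified by fit quality and response size.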
IL1B secr inh: qHTS for Inhibitors of Inflammasome Signaling: IL-1-beta AlphaLISA Primary Screen. THP-1 LPS/ATP IL-1B secretion, AlphaLISA, 16 h; hits give low values. activity change, % at 57.5 µM. hit rate 4.7% among 360,000. AID 743279, 2014; in the data active = activity change below about -50%; inconclusive = mostly about -30% to -49%; also: % is scaled to controls: 0 for no effect and ±100 for the full control effect
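THP-1 cells pretreated 1 hr with compounds (up to 57.5 uM final), then stimulated with LPS (250 ng/mL final) plus ATP (1.25 mM final); secreted IL-1B measured by AlphaLISA after 16 hr, decreased signal indicating inhibition.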
Giardia killer: Small Molecules that selectively kill Giardia lamblia: qHTS; Giardia lamblia trophozoite viability; activity change, % at 7.66 µM, hits read low; hit rate 0.15% among 340,000; in the data active = activity change below about -80%; inconclusive = between about -30% and that limit;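 also: parasites exposed to compound for two days anaerobically before the ATP read; % is scaled to controls: 0 for no effect and ±100 for the full control effect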
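Anaerobic 48 hrs incubation at 37 deg C of 100 trophozoites/well with test compounds; ATPLite 1-Step luminescence, 15-30 min RT, reports cellular ATP as viability.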
HT1080-NT tox: qHTS for induction of synthetic lethality in tumor cells producing 2HG: qHTS for the HT-1080-NT fibrosarcoma cell line. HT-1080-NT fibrosarcoma viability, CellTiter-Glo ATP luminescence, 48 h. Potency, µM (series often up to 46.1 µM), inactives show at the top dose activity, negative = less viability, actives largely listed as cytotoxic. hit rate 1.6% among 360,000. AID 686970, 2013;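 also: NT is the 2HG producing partner of a matched IDH1 knockdown line; potency is read from the fitted curve at half-maximal effect; 0% = DMSO-treated cells and -100% = media-only wells without cells; nearly all actives have a fitted effect of over 55% in size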
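Read-out is CellTiter-Glo luminescence after 10 minutes at room temperature, following 48 hours' compound treatment of HT-1080-NT cells (750 cells/well, RPMI, 5% FBS, 37 degrees C).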
Starred values were filed as active, the others as inactive. Unless noted, calls follow the shape of the dose curve; as a rule, active = well fitted curve in the direction sought with a large enough effect; inconclusive = small, poorly fitted or top-dose-only effect, or another doubt; inactive = no such curve, though single readings can be large; an effect the other way counts as inactive or inconclusive.

What do the screens show for `CC1(O)C[C@]2(C)N(O)C3CCCC[C@@H]3N2O1` (some centres undefined)?
HepG2 tox: -1%; TGFb inhibitor: 0%; HT1080 IDH1KD tx: 15%; IL1B secr inh: 0; Giardia killer: 4; HT1080-NT tox: 27%

How did CC(C)[C@H](CN(N=O)[C@@H](Cc1ccccc1)CN(C)N=O)N(CCc1ccccc1)N=O do in these assays?
HepG2 tox: -10%; TGFb inhibitor: -2%; HT1080 IDH1KD tx: -4%; IL1B secr inh: -6; Giardia killer: -4; HT1080-NT tox: inconclusive

How did CCOC(=O)[C@]12Cc3ccc(C)cc3[C@H]1N(C1CCCCC1)C(=O)c1cc(OC)ccc12 do in these assays?
HT1080 IDH1KD tx: 3.3µM*; IL1B secr inh: -116*; HT1080-NT tox: 4.1µM*

Results for CCOC(=O)[C@]12Cc3cc4c(cc3[C@H]1N(Cc1ccccc1)C(=O)c1ccccc12)OCO4 ?
HepG2 tox: -10%; TGFb inhibitor: inconclusive; HT1080 IDH1KD tx: -14%; IL1B secr inh: -22; Giardia killer: -10; HT1080-NT tox: -5%

How did CCNC(=O)[C@H]1O[C@@H](n2cnc3c(N)ncnc32)[C@H](O)[C@@H]1O do in these assays?
HepG2 tox: 14%; TGFb inhibitor: -15%; HT1080 IDH1KD tx: 6%; IL1B secr inh: 19; Giardia killer: 2; HT1080-NT tox: 7%

What do the screens show for `CCCCCn1c(NC(=O)c2ccco2)c(C(=O)OCC)c2nc3ccccc3nc21`?
HepG2 tox: 16µM*; TGFb inhibitor: 20µM*; HT1080 IDH1KD tx: 12µM*; IL1B secr inh: -101*; Giardia killer: 7; HT1080-NT tox: 9.2µM*

What do the screens show for `CCOP(=O)(OCC)C(Cc1ccccc1)NC(C)=O` (centres undefined)?
HepG2 tox: -20%; TGFb inhibitor: 0%; HT1080 IDH1KD tx: -3%; IL1B secr inh: 10; Giardia killer: 6; HT1080-NT tox: -1%

How did OC1(c2ccc(F)cc2)CC2CCC(C1)N2Cc1nnnn1C1CCCC1 (centres undefined) do in these assays?
HepG2 tox: 3%; TGFb inhibitor: inconclusive; HT1080 IDH1KD tx: 12%; IL1B secr inh: -5; Giardia killer: -14; HT1080-NT tox: -3%

What do the screens show for `O=C(c1ccccc1)C(CN1CCCC1)c1ccccc1` (centres undefined)?
HepG2 tox: 5.6µM*; TGFb inhibitor: inconclusive; HT1080 IDH1KD tx: 13µM*; IL1B secr inh: -104*; Giardia killer: inconclusive; HT1080-NT tox: 21µM*

What do the screens show for `CCOC(=O)[C@]12Cc3c(cc(OC)c(OC)c3OC)[C@H]1N(C1CCCCC1)C(=O)c1ccccc12`?
HT1080 IDH1KD tx: 2.9µM*; IL1B secr inh: -113*; HT1080-NT tox: 3.3µM*

Results for CCOc1cc2c(cc1OCC)-n1cccc1C(c1ccc(C(C)C)cc1)NC2 (centres undefined) ?
HepG2 tox: -165%; TGFb inhibitor: inconclusive; HT1080 IDH1KD tx: 21µM*; IL1B secr inh: -94*; Giardia killer: 12; HT1080-NT tox: 16µM*

How did CC(=O)O[C@H]1C(=O)[C@@]2(C)C([C@H](OC(=O)c3ccccc3)[C@]3(O)C[C@H](O)C(C)=C1C3(C)C)[C@]1(OC(C)=O)CO[C@@H]1C[C@H]2O (some centres undefined) do in these assays?
HepG2 tox: 2%; TGFb inhibitor: 1%; HT1080 IDH1KD tx: -28%; IL1B secr inh: 26; Giardia killer: 11; HT1080-NT tox: -20%

How did COC(=O)C1=C(c2cc3ccccc3o2)C[C@@H]2CC[C@H]1N2C(=O)NCc1ccc(C(F)(F)F)cc1 do in these assays?
HepG2 tox: -21%; TGFb inhibitor: 3%; HT1080 IDH1KD tx: inconclusive; IL1B secr inh: inconclusive; Giardia killer: -1; HT1080-NT tox: 21µM*

How did CC12CC[C@H]3[C@@H](CCC4(O)C[C@H](O)CCC34/C=N/NC(=O)Cc3ccccc3)C1(O)CCC2C1=CC(=O)OC1 (some centres undefined) do in these assays?
HepG2 tox: -41%; TGFb inhibitor: -23%; HT1080 IDH1KD tx: inconclusive; IL1B secr inh: -4; Giardia killer: 40; HT1080-NT tox: inconclusive

What do the screens show for `CC(=O)O[C@@]12CO[C@@H]1C[C@H](O)[C@@]1(C)C(=O)[C@H](O)C3=C(C)[C@@H](OC(=O)[C@H](O)[C@@H](NC(=O)c4ccccc4)c4ccccc4)C[C@@](O)([C@@H](OC(=O)c4ccccc4)C12)C3(C)C` (some centres undefined)?
HepG2 tox: -15%; TGFb inhibitor: -28%; HT1080 IDH1KD tx: inconclusive; IL1B secr inh: 15; Giardia killer: 20; HT1080-NT tox: 0.0073µM*

Results for CCN1/C(=C/C=C/C2=[N+](CC)c3ccccc3C2(C)C)C(C)(C)c2ccccc21 ?
HepG2 tox: -79%; TGFb inhibitor: inconclusive; HT1080 IDH1KD tx: 10µM*; IL1B secr inh: -105*; HT1080-NT tox: 9.2µM*

What do the screens show for `O=C(c1ccc(Cl)cc1)C1CCCN(Cc2cccn2-c2cccnc2)C1` (centres undefined)?
HepG2 tox: -15%; TGFb inhibitor: inconclusive; HT1080 IDH1KD tx: -24%; IL1B secr inh: -56*; Giardia killer: 9; HT1080-NT tox: -22%

Results for CC1CN2C(=O)C1(c1ccccc1)C(=O)NC2=S (centres undefined) ?
HepG2 tox: -12%; TGFb inhibitor: 3%; HT1080 IDH1KD tx: 9%; IL1B secr inh: 10; HT1080-NT tox: 7%

What do the screens show for `CC(=O)O[C@H]1C(=O)[C@@]2(C)C([C@H](OC(=O)c3ccccc3)[C@]3(O)C[C@H](OC(=O)[C@H](O)[C@@H](NC(=O)Cc4ccccc4)c4ccccc4)C(C)=C1C3(C)C)[C@]1(OC(C)=O)CO[C@@H]1C[C@@H]2O` (some centres undefined)?
HepG2 tox: -19%; TGFb inhibitor: inconclusive; HT1080 IDH1KD tx: inconclusive; IL1B secr inh: -5; Giardia killer: -7; HT1080-NT tox: 0.52µM*

How did COC(=O)C1=C(c2cccc(OCc3ccccc3)c2)C[C@@H]2CC[C@H]1N2C(=O)NCc1ccccc1OC do in these assays?
HepG2 tox: 2%; TGFb inhibitor: inconclusive; HT1080 IDH1KD tx: -12%; IL1B secr inh: inconclusive; Giardia killer: 16; HT1080-NT tox: -6%

Results for c1ccc(C(OCCN2CCN(c3ncccn3)CC2)c2ccccc2)cc1 ?
HepG2 tox: -20%; TGFb inhibitor: -20%; HT1080 IDH1KD tx: -3%; IL1B secr inh: -76*; Giardia killer: 28; HT1080-NT tox: 3%

What do the screens show for `CCN(CC)c1ccc(CN2CC=C(c3ccc(F)cc3)CC2)cc1`?
HepG2 tox: -78%; TGFb inhibitor: inconclusive; HT1080 IDH1KD tx: inconclusive; IL1B secr inh: 0; Giardia killer: -5; HT1080-NT tox: inconclusive

What do the screens show for `Oc1c(Br)c(Br)c(Br)c(Br)c1Br`?
HepG2 tox: -32%; TGFb inhibitor: inconclusive; HT1080 IDH1KD tx: inconclusive; IL1B secr inh: 13; Giardia killer: 24; HT1080-NT tox: 26µM*

How did Clc1ccc(C(OCCN2CCCCC2)c2ccccc2)cc1 (centres undefined) do in these assays?
HepG2 tox: -1%; TGFb inhibitor: -5%; HT1080 IDH1KD tx: inconclusive; IL1B secr inh: -51*; Giardia killer: 13; HT1080-NT tox: -2%
